This is a sample that favours compounds with a hit; in the whole collection about 2.8% have one here.
HIF-2a inh: blocks HIF-2a reporter activity. AID 624352. 786-0 RCC cells HIF-2a reporter, luciferase luminescence, overnight. 0.72% of 360,000 active. inhibition, % at 18.8 µM;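 active = inhibition of the luminescence signal of 40% or more relative to plate controls, in a single-dose primary screen at 18.75 µM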
Peg3 promoter: Peg3 promoter activity inhibition | inhibition, % at 20 µM | HeLa PEG-Prom luciferase reporter, luminescence, overnight | AID 588405 | 1.7% of 360,000 active;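 active = inhibition of at least 50% at 20 µM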
TRPM1 prom inh: reduces MITF-dependent TRPM1 promoter luciferase signal | SK-MEL-5 TRPM1 promoter luciferase, 24 h | inhibition, % at 12.5 µM | 0.83% of 330,000 active | AID 488899;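 active = mean inhibition across replicates of 60% or more, whatever share of single replicates reaches that level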
CF NFkB block: blocks PAF-induced NF-kB reporter in cystic fibrosis cells. inhibition, % at 5 µM. KKLEB NF-kB-GFP reporter, GFP fluorescence overnight. 0.86% of 360,000 active;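 active = at least 50% inhibition at 5 µM, scaled per plate between neutral and stimulator controls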;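 note: PAF is a Pseudomonas aeruginosa culture filtrate used as stimulus; plate controls were PAF-stimulated DMSO wells for no effect and unstimulated DMSO wells for full effect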
KKLEB tox: counter-screen for CF NF-kB inhibitors: cytotoxicity. activity change (cytotoxicity), % at 5 µM. KKLEB CF airway cells viability, ATPlite luminescence, overnight; hits give low values; cells stimulated with P. aeruginosa culture filtrate. 0.36% of 360,000 active;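 active = corrected activity change at or below -50% at 5 µM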
Shn3 inh set2: reduces Shn3 3'UTR luciferase signal in osteoblasts. inhibition, % at 12.5 µM. AID 588674. Clone20 osteoblast Shn3 3'UTR firefly luciferase, 24 h. 0.52% of 360,000 active;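 active = mean inhibition of at least 75% with every replicate also reaching 75%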;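 note: 0% = median of neutral control wells and 100% = pilot-screen positive control compound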
Active calls of the source: *.

O=C(Nc1ccccn1)c1ccc(-c2ccccc2)cc1 was read as HIF-2a inh 11.4, Peg3 promoter 0.8, TRPM1 prom inh 13.4, CF NFkB block -14.6, KKLEB tox -54.6* and Shn3 inh set2 12.9.
Screening CC1=NN(c2nc(N)nc(/C(C#N)=C/c3ccc([N+](=O)[O-])o3)n2)C(C)(C)C1 returned HIF-2a inh 1.7, Peg3 promoter 102.1*, TRPM1 prom inh 91.1*, CF NFkB block -6.4, KKLEB tox -69.2* and Shn3 inh set2 98.3*.
Screening CCOC(=O)[C@]12CCCC=C1N(Cc1cccc3ccccc13)C(=O)[C@H](CC(=O)N1CCSCC1)C2 returned HIF-2a inh 4.9.
`COc1ccccc1NS(=O)(=O)c1cc(NC(=O)CNC(=O)c2ccc(C)s2)ccc1Cl` gave HIF-2a inh -29.3, Peg3 promoter 3.2, TRPM1 prom inh 3.4, CF NFkB block -13.3, KKLEB tox 13.2 and Shn3 inh set2 12.7.
`COc1ccc(/C=C2\Sc3ccc(C(=O)NCCN4CCCCCC4)cc3N(C)C2=O)cc1` gave HIF-2a inh 3.7, Peg3 promoter 35.8, TRPM1 prom inh 62.9*, CF NFkB block 9.9, KKLEB tox 4.1 and Shn3 inh set2 1.6.
For COC(=O)CCC(NS(=O)(=O)OCC(Cl)(Cl)Cl)c1ccccc1 (stereo not drawn) the results were HIF-2a inh 13.9, Peg3 promoter -6.8, TRPM1 prom inh -7.9, CF NFkB block 2.7, KKLEB tox -0.1 and Shn3 inh set2 -14.3.
`Cc1nnc(NC(=O)CS(=O)(=O)Cc2ccccc2)s1` gave HIF-2a inh 11.7, Peg3 promoter 39.6, TRPM1 prom inh -3.0, CF NFkB block 6.3, KKLEB tox 6.6 and Shn3 inh set2 3.7.
`CCOc1ccc(NC(=O)CCn2c(=O)[nH]c3ccsc3c2=O)cc1` gave HIF-2a inh 8.8, Peg3 promoter -5.1, TRPM1 prom inh -0.7, CF NFkB block -21.5, KKLEB tox 4.6 and Shn3 inh set2 17.2.
CCCCN1CC(COCc2ccccc2)Oc2cccc(OCCN3C(=O)[C@@H]4[C@H](C3=O)C3C=C[C@H]4C3)c2S1(=O)=O (stereo partly drawn) was read as HIF-2a inh -13.6, Peg3 promoter 59.1*, TRPM1 prom inh 10.8, CF NFkB block 42.8, KKLEB tox -4.9 and Shn3 inh set2 53.4.
COc1cccc(CC(=O)Nc2ccc(S(=O)(=O)Nc3nc(C)cc(C)n3)cc2)c1 was read as HIF-2a inh 12.9, Peg3 promoter 17.4, TRPM1 prom inh 2.8, CF NFkB block 25.6, KKLEB tox -2.3 and Shn3 inh set2 17.0.
For CC[C@]12c3[nH]c4ccc(Cl)cc4c3CCN1C(=O)[C@@H](CC(=O)NCc1cccc(C(F)(F)F)c1)C[C@@H]2C(=O)N1CCN(C(=O)C2CC2)CC1 the results were HIF-2a inh -3.3, Peg3 promoter 52.4*, TRPM1 prom inh 8.3, CF NFkB block -14.2, KKLEB tox 0.2 and Shn3 inh set2 18.1.
For O=C(N/N=C/c1ccc(O)cc1O)c1ccc(CN2C(=O)c3cccc4cccc2c34)cc1 the results were HIF-2a inh 4.2, Peg3 promoter 48.5, TRPM1 prom inh 55.5, CF NFkB block 31.6, KKLEB tox -20.3 and Shn3 inh set2 94.0*.
`CCN1CCN(Cc2ccc(NC(=O)c3cc(NC(=O)C(=O)c4c[nH]c5ccccc45)cc(OC)c3)cc2C(F)(F)F)CC1` gave HIF-2a inh -85.4, Peg3 promoter 93.6*, TRPM1 prom inh 57.5, CF NFkB block -2.1, KKLEB tox 6.8 and Shn3 inh set2 32.7.
For Cc1ccc(-n2nnnc2Sc2nc([N+](=O)[O-])nn2C)c(C)c1 the results were HIF-2a inh 13.6, Peg3 promoter -0.6, TRPM1 prom inh 73.1*, CF NFkB block 4.3, KKLEB tox 8.4 and Shn3 inh set2 -35.0.
For C[C@]12CC[C@@H]3c4ccc(O)cc4[C@@H](O)C[C@H]3[C@@H]1CC[C@@H]2O the results were Shn3 inh set2 0.8.
`COc1ccc(C(NC(=O)C2CCN(CCOc3ccc(Cl)cc3Cl)CC2)c2cccs2)cc1` (stereo not drawn) gave HIF-2a inh -28.3, Peg3 promoter -1.2, CF NFkB block 27.1, KKLEB tox -17.5 and Shn3 inh set2 21.3.
O=C(Cc1ccccc1)Nc1ccc2[nH]ncc2c1 was read as HIF-2a inh -27.1, Peg3 promoter -19.7, TRPM1 prom inh 3.1, CF NFkB block 13.6, KKLEB tox -2.6 and Shn3 inh set2 -9.7.
For O=C(Nc1ccc(Cl)c(Cl)c1)Nc1nnc(CSc2ccccc2)s1 the results were HIF-2a inh 5.0, Peg3 promoter 42.3, TRPM1 prom inh 29.7, CF NFkB block 73.4*, KKLEB tox -56.1* and Shn3 inh set2 58.4.
`CCCCCCN1C[C@H](n2cc(-c3ccc(F)cc3)nn2)[C@@H](O)C[C@@H]1c1ccc(Cl)cc1` gave HIF-2a inh 4.4, Peg3 promoter 97.7*, CF NFkB block 26.6, KKLEB tox -6.8 and Shn3 inh set2 95.4*.
`CCOC(=O)CSC1=NC(=O)/C(=C\c2ccc(OC(C)=O)cc2)S1` gave HIF-2a inh 18.6, Peg3 promoter 53.4*, TRPM1 prom inh 78.7*, CF NFkB block 0.4, KKLEB tox 1.0 and Shn3 inh set2 -35.3.
FC(F)Oc1ccc(NC(=S)NNc2ccnc3cc(Cl)ccc23)cc1 was read as HIF-2a inh 10.2, Peg3 promoter 29.1, TRPM1 prom inh 68.7*, CF NFkB block -16.2, KKLEB tox 3.5 and Shn3 inh set2 6.1.
Screening CC(=O)c1cccc(NC(=O)C2Cc3c(-c4cccc(C(C)=O)c4)ccnc3O2)c1 (stereo not drawn) returned HIF-2a inh -0.7, Peg3 promoter 34.8, CF NFkB block -94.5, KKLEB tox 12.7 and Shn3 inh set2 56.3.
`COc1ccc(Br)cc1/C=N/NC(=O)CN1CCN(Cc2ccccc2)CC1` gave HIF-2a inh 11.5, Peg3 promoter 21.1, TRPM1 prom inh 14.7, CF NFkB block 7.7 and KKLEB tox -8.6.
CC1CCN(c2ccccc2NC(=O)c2ccc(N3CCOCC3)c([N+](=O)[O-])c2)CC1 was read as HIF-2a inh 8.0, Peg3 promoter 3.1, TRPM1 prom inh 4.4, CF NFkB block 42.9, KKLEB tox -54.1* and Shn3 inh set2 22.9.
`COc1ccc(NC(=O)CN(C)C(=O)CCc2ccccc2)cc1` gave HIF-2a inh -2.3, Peg3 promoter 1.2, TRPM1 prom inh -0.6, CF NFkB block 2.1, KKLEB tox -1.2 and Shn3 inh set2 -6.4.
Screening Cc1ccccc1C(c1ncccc1C)N(C)C(=O)C1CCN(CCOc2ccc(Cl)cc2Cl)CC1 (stereo not drawn) returned HIF-2a inh 7.4, Peg3 promoter 100.0*, CF NFkB block 12.6, KKLEB tox -11.0 and Shn3 inh set2 3.8.
For CCn1c(=O)c2c(n3c(=S)[nH]nc13)-c1ccccc1CC21CCCCC1 the results were HIF-2a inh 16.1, Peg3 promoter 17.8, TRPM1 prom inh 3.6, CF NFkB block 17.2, KKLEB tox -8.2 and Shn3 inh set2 -1.2.
Nc1cccc2c1C(=O)N(C(=O)c1ccco1)C2=O was read as HIF-2a inh 5.9, Peg3 promoter 11.0, TRPM1 prom inh 4.8, CF NFkB block 8.6, KKLEB tox 2.9 and Shn3 inh set2 16.2.
